According to the supplement of paper PMC11732987, “Enantioselective OTUD7B fragment discovery through chemoproteomics screening and high-throughput optimisation” (Communications Chemistry, 2025):

Tests used:
Test in all cases: log2 ratio of Biotin-Ahx-Ub-VS probe labelling (fragment/DMSO); higher = less target engagement (more negative = stronger competition), active = hit call of the paper (q ≤ 0.05, log2 ratio ≤ -1)
Settings in all cases: compound concentration: 200 uM; treatment time: 3 h
USP19 = molecular target: T1, USP19 (UniProt O94966)
T1 sequence (whole entry): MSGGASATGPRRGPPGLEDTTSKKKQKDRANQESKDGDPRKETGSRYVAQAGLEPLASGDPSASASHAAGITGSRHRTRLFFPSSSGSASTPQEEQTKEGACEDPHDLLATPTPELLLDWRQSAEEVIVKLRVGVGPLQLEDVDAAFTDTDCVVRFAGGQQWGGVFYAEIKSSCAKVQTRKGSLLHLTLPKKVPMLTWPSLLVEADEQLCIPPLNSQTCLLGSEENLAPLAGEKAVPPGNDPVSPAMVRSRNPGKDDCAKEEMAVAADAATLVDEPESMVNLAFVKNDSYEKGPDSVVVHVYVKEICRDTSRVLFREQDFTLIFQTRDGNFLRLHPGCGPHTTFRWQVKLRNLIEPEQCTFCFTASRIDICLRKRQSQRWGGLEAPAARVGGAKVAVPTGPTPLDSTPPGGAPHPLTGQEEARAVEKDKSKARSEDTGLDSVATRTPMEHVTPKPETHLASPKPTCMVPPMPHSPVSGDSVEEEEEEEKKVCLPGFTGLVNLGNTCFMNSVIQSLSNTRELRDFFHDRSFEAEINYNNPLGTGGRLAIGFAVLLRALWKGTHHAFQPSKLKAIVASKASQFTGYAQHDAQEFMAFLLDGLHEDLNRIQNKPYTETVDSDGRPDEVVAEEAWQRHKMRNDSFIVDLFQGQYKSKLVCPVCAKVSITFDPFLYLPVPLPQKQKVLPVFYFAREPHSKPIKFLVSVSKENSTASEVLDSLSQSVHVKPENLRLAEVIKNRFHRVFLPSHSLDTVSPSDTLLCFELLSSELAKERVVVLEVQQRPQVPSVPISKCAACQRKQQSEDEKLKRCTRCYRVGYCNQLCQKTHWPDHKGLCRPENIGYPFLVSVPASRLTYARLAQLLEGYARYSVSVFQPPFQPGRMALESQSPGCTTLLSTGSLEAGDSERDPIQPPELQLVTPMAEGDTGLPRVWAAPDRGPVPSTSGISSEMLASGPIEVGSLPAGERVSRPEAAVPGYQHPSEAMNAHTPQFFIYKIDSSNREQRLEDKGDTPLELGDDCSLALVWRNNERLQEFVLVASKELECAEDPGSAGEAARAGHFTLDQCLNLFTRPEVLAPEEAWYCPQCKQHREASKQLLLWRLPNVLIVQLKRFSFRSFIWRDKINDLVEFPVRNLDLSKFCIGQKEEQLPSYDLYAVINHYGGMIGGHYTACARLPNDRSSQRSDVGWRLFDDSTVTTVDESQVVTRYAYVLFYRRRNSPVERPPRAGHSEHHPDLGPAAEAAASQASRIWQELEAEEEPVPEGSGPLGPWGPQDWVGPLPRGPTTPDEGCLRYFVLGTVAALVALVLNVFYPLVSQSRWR
Procedure, shortened: (§1)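 Using Biotin-Ahx-Ub-VS at 0.5 µM final for 1 h, DUBs were labelled in HEK293T lysate (495 µg per sample) that had first been treated in triplicate with fragment at 200 µM or vehicle for 3 h. NeutrAvidin enrichment, LysC and trypsin digestion and diaPASEF LC-MS/MS followed. Spectronaut label-free quantities were global-median-normalised. Values are average log2 fragment/vehicle ratios by unpaired t-test, using proteins with ≥2 unique peptides.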

USP24 = USP24 (UniProt Q9UPU5)
Procedure, shortened: as §1

USP25 = molecular target: T2, USP25 (UniProt Q9UHP3)
T2 sequence (whole entry): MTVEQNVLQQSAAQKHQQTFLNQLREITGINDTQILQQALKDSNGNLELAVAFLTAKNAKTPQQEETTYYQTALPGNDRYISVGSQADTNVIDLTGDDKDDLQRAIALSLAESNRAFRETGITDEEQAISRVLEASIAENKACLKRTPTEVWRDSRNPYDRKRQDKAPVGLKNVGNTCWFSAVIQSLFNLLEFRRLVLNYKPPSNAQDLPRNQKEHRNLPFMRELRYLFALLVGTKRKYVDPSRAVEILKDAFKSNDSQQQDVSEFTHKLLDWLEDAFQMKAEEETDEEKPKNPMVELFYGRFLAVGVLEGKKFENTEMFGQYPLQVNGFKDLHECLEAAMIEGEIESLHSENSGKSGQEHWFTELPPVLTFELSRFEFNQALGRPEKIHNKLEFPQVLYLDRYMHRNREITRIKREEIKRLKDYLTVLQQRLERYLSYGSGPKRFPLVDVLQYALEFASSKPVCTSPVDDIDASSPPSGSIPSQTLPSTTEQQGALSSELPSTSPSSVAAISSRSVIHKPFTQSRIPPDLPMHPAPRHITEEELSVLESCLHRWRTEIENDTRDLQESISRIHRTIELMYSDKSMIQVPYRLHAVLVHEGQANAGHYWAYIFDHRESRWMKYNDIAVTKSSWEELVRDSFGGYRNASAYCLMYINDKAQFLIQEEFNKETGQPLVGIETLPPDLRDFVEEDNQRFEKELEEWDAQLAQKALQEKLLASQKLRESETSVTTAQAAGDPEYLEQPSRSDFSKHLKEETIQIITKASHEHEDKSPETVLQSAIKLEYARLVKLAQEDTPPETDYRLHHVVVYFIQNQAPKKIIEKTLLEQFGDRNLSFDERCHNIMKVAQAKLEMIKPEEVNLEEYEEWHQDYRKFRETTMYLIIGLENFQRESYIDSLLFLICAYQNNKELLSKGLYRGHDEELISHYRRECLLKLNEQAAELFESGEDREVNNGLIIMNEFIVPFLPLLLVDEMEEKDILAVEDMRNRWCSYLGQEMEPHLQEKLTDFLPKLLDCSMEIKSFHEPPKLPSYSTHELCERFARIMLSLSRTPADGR
Procedure, shortened: as §1

USP28 = molecular target: T3, USP28 (UniProt Q96RU2)
T3 sequence (whole entry): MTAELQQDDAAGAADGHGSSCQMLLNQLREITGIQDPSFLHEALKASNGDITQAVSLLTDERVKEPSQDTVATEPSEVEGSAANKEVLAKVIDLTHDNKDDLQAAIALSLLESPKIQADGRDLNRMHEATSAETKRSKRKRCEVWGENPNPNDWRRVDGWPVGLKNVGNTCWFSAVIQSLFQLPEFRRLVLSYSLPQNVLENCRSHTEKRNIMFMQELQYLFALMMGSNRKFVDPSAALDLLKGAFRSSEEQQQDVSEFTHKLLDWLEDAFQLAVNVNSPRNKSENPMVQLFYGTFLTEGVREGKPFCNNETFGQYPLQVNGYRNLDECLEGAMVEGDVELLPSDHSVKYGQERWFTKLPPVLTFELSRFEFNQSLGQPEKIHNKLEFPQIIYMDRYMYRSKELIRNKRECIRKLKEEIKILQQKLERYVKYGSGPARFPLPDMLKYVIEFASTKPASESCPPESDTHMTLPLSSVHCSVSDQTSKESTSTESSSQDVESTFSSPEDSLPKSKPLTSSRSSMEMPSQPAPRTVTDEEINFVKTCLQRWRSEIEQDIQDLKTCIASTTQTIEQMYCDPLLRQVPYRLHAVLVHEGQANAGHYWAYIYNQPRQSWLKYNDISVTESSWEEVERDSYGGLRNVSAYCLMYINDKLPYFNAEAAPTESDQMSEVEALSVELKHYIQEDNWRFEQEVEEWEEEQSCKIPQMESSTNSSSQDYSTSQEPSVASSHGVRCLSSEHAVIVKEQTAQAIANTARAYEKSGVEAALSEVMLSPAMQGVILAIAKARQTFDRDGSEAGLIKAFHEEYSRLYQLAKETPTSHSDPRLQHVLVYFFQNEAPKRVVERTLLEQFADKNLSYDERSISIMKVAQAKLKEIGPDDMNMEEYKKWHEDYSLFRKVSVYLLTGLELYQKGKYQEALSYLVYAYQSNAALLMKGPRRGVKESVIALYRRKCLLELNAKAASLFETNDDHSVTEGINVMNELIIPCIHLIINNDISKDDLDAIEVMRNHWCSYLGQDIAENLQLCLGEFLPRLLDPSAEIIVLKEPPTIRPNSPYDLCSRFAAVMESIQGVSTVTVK
Procedure, shortened: as §1

Measured: log2 ratio of Biotin-Ahx-Ub-VS probe labelling

Chain of USP24 (Q9UPU5 whole entry): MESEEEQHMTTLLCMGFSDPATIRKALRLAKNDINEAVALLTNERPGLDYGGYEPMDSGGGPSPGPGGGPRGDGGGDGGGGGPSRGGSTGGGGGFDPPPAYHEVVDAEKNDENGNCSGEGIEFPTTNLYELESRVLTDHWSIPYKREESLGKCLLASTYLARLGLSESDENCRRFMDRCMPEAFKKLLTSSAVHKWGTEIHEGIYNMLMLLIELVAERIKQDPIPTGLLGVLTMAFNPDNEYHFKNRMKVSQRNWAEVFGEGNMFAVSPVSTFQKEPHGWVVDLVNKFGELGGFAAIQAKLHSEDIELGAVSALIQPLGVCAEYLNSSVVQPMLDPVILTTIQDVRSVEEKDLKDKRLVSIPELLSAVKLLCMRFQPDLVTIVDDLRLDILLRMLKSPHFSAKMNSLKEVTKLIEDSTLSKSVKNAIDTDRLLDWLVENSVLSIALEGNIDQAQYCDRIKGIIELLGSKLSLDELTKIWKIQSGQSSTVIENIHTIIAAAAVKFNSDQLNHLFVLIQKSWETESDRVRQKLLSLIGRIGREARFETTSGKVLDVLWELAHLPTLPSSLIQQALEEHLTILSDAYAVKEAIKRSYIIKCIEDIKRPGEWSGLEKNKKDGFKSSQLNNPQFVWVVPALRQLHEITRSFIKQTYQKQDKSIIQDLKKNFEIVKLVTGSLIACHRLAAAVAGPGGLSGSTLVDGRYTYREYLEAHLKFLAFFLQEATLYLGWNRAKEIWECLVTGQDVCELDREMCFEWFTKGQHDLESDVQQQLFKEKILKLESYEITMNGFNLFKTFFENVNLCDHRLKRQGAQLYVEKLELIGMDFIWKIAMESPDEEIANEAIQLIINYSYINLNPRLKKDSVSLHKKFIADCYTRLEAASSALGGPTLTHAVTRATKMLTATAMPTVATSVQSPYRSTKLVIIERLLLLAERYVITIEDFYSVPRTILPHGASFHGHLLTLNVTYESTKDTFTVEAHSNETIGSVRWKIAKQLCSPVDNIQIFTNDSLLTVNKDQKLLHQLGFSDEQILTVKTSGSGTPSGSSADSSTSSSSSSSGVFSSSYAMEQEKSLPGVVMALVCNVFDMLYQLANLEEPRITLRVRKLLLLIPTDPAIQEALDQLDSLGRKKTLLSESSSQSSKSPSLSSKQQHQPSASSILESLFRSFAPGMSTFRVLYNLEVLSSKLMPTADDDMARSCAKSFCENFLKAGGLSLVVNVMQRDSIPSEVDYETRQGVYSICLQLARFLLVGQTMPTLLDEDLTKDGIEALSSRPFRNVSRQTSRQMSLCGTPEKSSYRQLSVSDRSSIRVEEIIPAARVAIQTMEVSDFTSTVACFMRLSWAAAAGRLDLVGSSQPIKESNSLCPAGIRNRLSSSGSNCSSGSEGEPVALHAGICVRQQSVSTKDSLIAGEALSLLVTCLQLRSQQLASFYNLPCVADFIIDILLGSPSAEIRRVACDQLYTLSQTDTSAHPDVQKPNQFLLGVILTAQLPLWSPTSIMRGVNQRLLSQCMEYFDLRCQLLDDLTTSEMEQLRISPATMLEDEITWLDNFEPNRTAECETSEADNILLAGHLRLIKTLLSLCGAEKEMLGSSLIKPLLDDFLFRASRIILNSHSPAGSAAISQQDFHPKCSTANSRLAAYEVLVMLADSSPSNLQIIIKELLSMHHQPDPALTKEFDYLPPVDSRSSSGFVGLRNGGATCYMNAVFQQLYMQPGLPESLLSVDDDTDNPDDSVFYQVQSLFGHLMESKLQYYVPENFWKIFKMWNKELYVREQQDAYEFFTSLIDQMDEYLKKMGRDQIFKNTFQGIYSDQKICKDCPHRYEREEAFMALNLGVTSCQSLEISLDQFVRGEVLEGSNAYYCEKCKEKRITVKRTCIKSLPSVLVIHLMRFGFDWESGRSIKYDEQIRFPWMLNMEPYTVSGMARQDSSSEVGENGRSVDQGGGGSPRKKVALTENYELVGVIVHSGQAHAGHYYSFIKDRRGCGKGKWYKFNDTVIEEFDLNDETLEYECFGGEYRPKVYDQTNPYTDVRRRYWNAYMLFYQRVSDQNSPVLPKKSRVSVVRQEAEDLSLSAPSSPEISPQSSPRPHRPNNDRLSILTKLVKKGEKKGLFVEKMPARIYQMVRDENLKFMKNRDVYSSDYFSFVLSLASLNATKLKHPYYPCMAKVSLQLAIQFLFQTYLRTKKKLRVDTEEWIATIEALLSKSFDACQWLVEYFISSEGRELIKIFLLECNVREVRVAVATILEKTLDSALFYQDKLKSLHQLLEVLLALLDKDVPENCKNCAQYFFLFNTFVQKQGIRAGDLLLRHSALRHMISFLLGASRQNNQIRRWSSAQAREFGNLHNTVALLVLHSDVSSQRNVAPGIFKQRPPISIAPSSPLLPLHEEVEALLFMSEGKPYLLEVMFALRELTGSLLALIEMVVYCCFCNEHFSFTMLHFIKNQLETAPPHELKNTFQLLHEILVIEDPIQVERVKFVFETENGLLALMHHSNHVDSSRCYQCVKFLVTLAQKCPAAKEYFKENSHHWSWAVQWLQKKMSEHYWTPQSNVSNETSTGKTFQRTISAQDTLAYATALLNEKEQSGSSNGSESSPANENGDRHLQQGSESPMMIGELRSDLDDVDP

O=C(CCl)N1CCC(=C(F)CO)C1
inactive: USP19 -0.052 | USP24 0.183 | USP25 0.0707 | USP28 -0.149
